The structures appear in SMILES notation. A number with no mark means an inactive call. Activity calls are given as the source filed them. No stated cut-off is given here; in the data, active means inhibition above about 33%; inactive means the rest.

This test is described as follows: compounds suppressing VP16-driven luciferase signal – cell-based, luminescence, high throughput, counter-screen for LRH-1 inverse agonist project (AID 651615). As to conditions: Gal4-VP16 luciferase reporter cells, at 3.6 µM, hits give high values. For orientation: A counterscreen serves to expose hits that act by an unwanted route or on another target.
Turning to `COC1/C=C/C=C(\C)Cc2cc(O)c(Cl)c(c2)N(C)C(=O)CC(OC(=O)C(C)C)C2(C)OC2C(C)C2CC1(O)NC(=O)O2` (stereo not drawn), the inhibition was 32.6% (active). With `CCOC(=O)[C@]12Cc3ccccc3[C@H]1N(C1CCCCC1)C(=O)c1cc(OC)ccc12` the figure was 85.2% (active); with `COc1ccccc1-n1c(/C=C/c2ccccn2)nc2ccccc2c1=O`, 4.69%; with `N#Cc1c(Br)n(C2OC(CO)C(O)C2O)c2ncnc(N)c12` (stereo not drawn), 48.6% (active). In the case of `Cc1ccc2c(C)c3ccc4ccccc4c3c[n+]2c1`, the inhibition was 78% (active). With `CC1=C(O)C(=O)C=C2C1=CC=C1C2(C)CCC2(C)C3CC(C)(C(=O)O)CCC3(C)CCC12C` (stereo not drawn) the figure was 89.5% (active); with `O=[N+]([O-])c1cc(F)c(N2CCCCCC2)cc1N1CCNCC1`, 9.46%.

With `COC(=O)C12CCc3c(ccc4cc(OC)ccc34)C1=CC(=O)C2` (stereo not drawn), the inhibition was -1.27%. With `CCOC(=O)[C@]12Cc3cc(C)ccc3[C@H]1N(C1CCCCC1)C(=O)c1cc(OC)ccc12` the figure was 87.9% (active); with `COc1ccc2c(c1)/C(=C/c1cnc[nH]1)C(=O)N2`, 11.2%; with `Cc1ccc(-n2nc(C)cc2NC(=O)COc2cc(C)cc3oc(=O)c4c(c23)CCC4)cc1`, -10.8%. `Cc1cc(S(=O)(=O)NC(C)C)ccc1OCC(=O)N1CCN(Cc2ccc3c(c2)OCO3)CC1`: the inhibition is 19.5%. As for `COc1cc2c(cc1OC)[C@@H]1C(=O)c3ccc4c(c3O[C@@H]1CO2)C[C@H](C(C)C)O4`, the inhibition was 57.4% (active). With `CC(C)(C)c1ccc(CSc2cnn(C(C)(C)C)c(=O)c2Cl)cc1` the figure was 57.7% (active); with `CC1=CC2OC3CC4OC(=O)C=CC=CC(=O)OCCC(C)C(O)C(=O)OCC2(CC1)C4(C)C31CO1` (stereo not drawn), 98.1% (active). As to `Cn1cc(NC(=O)CCl)cn1`, the inhibition is -18.7%. With `CCN1CCN(c2cc(N3CCCC3)c([N+](=O)[O-])cc2F)CC1` the figure was 15.6%. On to `O=Cc1cn(Cc2cccc([N+](=O)[O-])c2)c2ccccc12`, for which the inhibition is 14.4%. With `CC1CCN(C(=O)CCl)CC1`, the inhibition was -7.83%. On to `Cc1cc(OCC(=O)OC(C)C)c2c3c(c(=O)oc2c1)CCCC3`, for which the inhibition was -9.99%.

As for `CCOC(=O)[C@]12Cc3cc(Cl)ccc3[C@H]1N(C1CCCCC1)C(=O)c1cc(OC)ccc12`, the inhibition is 87.7% (active). Turning to `CCN(CC)C1=NC(=[N+](CC)CC)c2ccccc21`, the inhibition is 85.6% (active).

As for `CCOC(=O)[C@]12Cc3c(cc(OC)c(OC)c3OC)[C@H]1N(C1CCCCC1)C(=O)c1ccccc12`, the inhibition is 89.3% (active). With `CCOC(=O)[C@]12Cc3ccc(C)cc3[C@H]1N(C1CCCCC1)C(=O)c1cc(OC)ccc12` the figure was 91.8% (active); with `COc1cc2c(cc1OC)C1C(=O)c3ccc4c(c3OC1CO2)CC(C(C)C)O4` (stereo not drawn), 65.5% (active). With `CC12CCC(O)CC1CCC1C2CCC2(C)C(C3=CC(=O)OC3)C(O)CC12O` (stereo not drawn) the figure was 41% (active); with `N#Cc1ccc(Cn2cc(C=O)c3ccccc32)cc1`, 1.97%. With `C=C1[C@@H](C)[C@H]2[C@H](Cc3ccccc3)NC(=O)[C@]23OC(=O)/C=C/[C@H](O)CCC[C@@H](C)C/C=C/[C@H]3[C@@H]1O` the figure was 27%.

Usually inhibition stands for the change of the read-out against control, counted positive when it falls.

For the origin of these results see PubChem BioAssay.
